Experimental data: PubChem BioAssay AID504333 (National Center for Advancing Translational Sciences (NCATS), 2011)
The whole screen tested about 360,000 compounds, of which about 16,000 (4.4%) were called active. Not shown: some 9% with an inconclusive outcome. The call rests on the fitted dose curve; in most records, active means well fitted inhibition curve with a large enough effect; inconclusive means small, poorly fitted or top-dose-only effect; inactive means no such curve, though single readings can be large or run the other way. The entries come from a sample that favours actives as a whole.

The compounds below were run against Bromodomain adjacent to zinc finger domain protein 2B (Homo sapiens) (UniProt Q9UIF8) (assay: qHTS Assay for Inhibitors of BAZ2B). Details: AlphaScreen BAZ2B-H3K14Ac peptide displacement; series mostly up to 114 µM; activity change, negative = inhibition: at the top concentration.
Bromodomain adjacent to zinc finger domain protein 2B (Homo sapiens), sequence (Q9UIF8 whole entry, looked up, the tested form may be a part): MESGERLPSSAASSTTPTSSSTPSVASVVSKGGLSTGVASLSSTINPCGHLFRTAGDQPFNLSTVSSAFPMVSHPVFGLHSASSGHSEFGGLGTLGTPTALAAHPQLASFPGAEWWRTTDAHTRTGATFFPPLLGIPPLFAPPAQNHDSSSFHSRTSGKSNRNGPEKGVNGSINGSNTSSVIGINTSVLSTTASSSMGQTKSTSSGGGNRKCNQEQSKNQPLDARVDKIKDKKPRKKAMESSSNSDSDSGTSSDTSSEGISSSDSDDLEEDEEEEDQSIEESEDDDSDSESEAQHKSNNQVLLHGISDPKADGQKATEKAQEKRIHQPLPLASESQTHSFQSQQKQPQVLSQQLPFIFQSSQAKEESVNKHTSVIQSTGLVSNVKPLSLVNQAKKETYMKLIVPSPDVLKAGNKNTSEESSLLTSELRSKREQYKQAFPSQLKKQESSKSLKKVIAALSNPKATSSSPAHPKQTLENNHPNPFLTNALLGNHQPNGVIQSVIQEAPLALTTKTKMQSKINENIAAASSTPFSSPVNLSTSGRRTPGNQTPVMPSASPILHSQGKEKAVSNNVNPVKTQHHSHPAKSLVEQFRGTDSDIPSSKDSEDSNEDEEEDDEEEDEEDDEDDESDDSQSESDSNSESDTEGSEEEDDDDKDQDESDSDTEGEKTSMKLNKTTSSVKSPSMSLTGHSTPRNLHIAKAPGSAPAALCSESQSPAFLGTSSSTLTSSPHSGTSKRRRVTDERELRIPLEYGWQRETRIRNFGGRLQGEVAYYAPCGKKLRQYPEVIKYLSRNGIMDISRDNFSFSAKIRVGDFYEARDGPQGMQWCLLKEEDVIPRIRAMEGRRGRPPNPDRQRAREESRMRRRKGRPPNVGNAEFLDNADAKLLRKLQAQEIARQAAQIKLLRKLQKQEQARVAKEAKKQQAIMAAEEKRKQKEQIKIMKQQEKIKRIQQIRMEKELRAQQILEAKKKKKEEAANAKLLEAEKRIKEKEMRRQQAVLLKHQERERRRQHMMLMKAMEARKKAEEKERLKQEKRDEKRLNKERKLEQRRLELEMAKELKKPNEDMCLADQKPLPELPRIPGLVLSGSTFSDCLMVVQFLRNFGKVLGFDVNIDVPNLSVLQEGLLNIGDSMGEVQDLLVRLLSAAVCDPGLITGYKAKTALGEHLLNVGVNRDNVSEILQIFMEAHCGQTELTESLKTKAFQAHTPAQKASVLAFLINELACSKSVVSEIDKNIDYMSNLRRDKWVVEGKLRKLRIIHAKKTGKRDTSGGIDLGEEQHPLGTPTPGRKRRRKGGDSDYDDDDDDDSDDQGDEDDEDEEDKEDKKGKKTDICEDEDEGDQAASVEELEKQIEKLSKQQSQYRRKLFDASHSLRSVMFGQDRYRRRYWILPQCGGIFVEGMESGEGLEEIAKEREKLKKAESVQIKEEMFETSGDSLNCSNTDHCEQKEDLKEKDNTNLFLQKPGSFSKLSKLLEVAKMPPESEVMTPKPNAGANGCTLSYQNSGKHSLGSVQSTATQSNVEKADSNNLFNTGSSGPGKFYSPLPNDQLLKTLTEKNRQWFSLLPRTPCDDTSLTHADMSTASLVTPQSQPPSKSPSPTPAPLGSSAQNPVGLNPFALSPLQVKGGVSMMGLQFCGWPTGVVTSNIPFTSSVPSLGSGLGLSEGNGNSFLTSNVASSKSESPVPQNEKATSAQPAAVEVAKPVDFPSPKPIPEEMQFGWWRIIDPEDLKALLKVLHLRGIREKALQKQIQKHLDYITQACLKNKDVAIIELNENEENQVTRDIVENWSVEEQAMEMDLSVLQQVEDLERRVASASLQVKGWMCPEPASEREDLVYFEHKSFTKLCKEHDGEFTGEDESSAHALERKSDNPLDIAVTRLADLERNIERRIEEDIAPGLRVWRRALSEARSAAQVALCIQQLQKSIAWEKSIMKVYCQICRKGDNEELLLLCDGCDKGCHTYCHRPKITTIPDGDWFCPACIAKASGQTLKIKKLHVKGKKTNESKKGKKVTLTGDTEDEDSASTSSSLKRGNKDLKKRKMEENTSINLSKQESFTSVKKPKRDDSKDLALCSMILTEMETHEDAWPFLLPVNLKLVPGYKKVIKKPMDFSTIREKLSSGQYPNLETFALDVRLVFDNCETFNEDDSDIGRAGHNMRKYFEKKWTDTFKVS
In short: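 BAZ2B (50 nM) with biotin-H3(5-23)K14Ac peptide (50 nM) in PBS pH 7.4, 0.01% Tween-20, preformed 30 min, then compound 30 min at room temperature; top concentration 110uM. AlphaScreen streptavidin donor/nickel chelate acceptor beads (10 ug/mL final), 20 min dark, signal read.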
Further: nearly all actives have a fitted effect of over 60% in size.
On the % scale 0 is the no-effect control and ±100 the full control effect; potency means the concentration at half of the fitted maximal effect.

SMILES | activity change, negative = inhibition | Potency
C/C(=N\NC(=O)c1ccccc1F)c1ccccn1 |  | 20 µM (active)
COC(=O)c1ccccc1NC(=O)C(Cc1ccccc1)N1Cc2ccccc2C1=O (configuration not stated) | -0.606% (inactive) | 
Cc1ccc(C2C3=C(Nc4[nH]n(-c5ccccc5)c(=O)c42)c2ccccc2C3=O)cc1 (configuration not stated) |  | 35.5 µM (active)
COc1ccc(-c2cc(C(=O)N(C)Cc3ccccc3)c3ccccc3n2)cc1 | -2.29% (inactive) | 
CSc1ccccc1NC(=O)CCS(=O)(=O)c1nc(-c2cccs2)cc(C(F)(F)F)n1 | 1.68% (inactive) | 
CCc1cc2c(cc(C(=O)OC)n2Cc2nc(-c3ccc(C)cc3)oc2C)s1 | -11.1% (inactive) | 
O=C(CN1CCN(S(=O)(=O)c2cc(Cl)ccc2Cl)CC1)c1ccc(O)c(O)c1 |  | 44.7 µM (active)
CC(=O)c1cccc(NC(=O)c2nc(-c3ccccc3)n(-c3cccc(C)c3)n2)c1 | -9.48% (inactive) | 
O=C(NCc1ccccc1)C1CCN(S(=O)(=O)c2ccc3[nH]c(=O)ccc3c2)CC1 | 7.93% (inactive) | 
COc1ccccc1OCCCn1c(-c2ccc(Cl)cc2)nc2ccccc2c1=O | 3.81% (inactive) | 
CCCc1cc(=O)n2[nH]c(NCc3ccc(CC)cc3)nc2n1 | -3.81% (inactive) | 
COc1cccc(N2CC(C(=O)Nc3c(C)cccc3C)CC2=O)c1 (configuration not stated) | 5.13% (inactive) | 
CC(=O)c1sc(N/N=C\c2ccc(C)cc2)nc1C | -3.67% (inactive) | 
COc1cc(Cl)c(S(=O)(=O)N2CCN(Cc3ccc4c(c3)OCO4)CC2)cc1Cl | -7.04% (inactive) | 
COc1ccc(C(=O)N(Cc2ccc(N(C)C)cc2)C2CCS(=O)(=O)C2)cc1 (configuration not stated) | -30.6% (inactive) | 
Cc1ccc(CNS(=O)(=O)c2ccc(C(=O)N(C)C)s2)cc1 | -0.589% (inactive) | 
COc1ccc(Cl)cc1NC(=O)CN(C)CC(=O)Nc1ccc2c(c1)OCO2 | -7.5% (inactive) | 
CCc1nnc(NC(=O)Cc2cccs2)s1 | -9.54% (inactive) | 
Cc1nn2c(=O)cc(COC(=O)CNC(=O)c3ccc(F)cc3)nc2s1 | -23.7% (inactive) | 
CCCN(CCC)C(=O)C1CCCN(c2ncnc3c2nc2n3CCCCC2)C1 (configuration not stated) | 0.133% (inactive) | 
CCOc1ccc(CNC(=O)c2cccc(Nc3nc4ccccc4n4nnnc34)c2)cc1OC | 3.33% (inactive) | 
Cc1ccc(C(=O)N/N=C\c2cc(Br)c(Br)o2)cn1 |  | 50.1 µM (active)
CC1CC(C)CN(CC(=O)Nc2ccc(S(N)(=O)=O)cc2)C1 (configuration not stated) | -1.09% (inactive) | 
COc1ccc(CCNC(=O)c2ccc3c(c2)sc2nc(-c4ccc(C)cc4)cn23)cc1OC | -0.933% (inactive) | 
COc1cc(C(=O)N[C@@H](C)C(=O)NCc2ccco2)cc(OC)c1OC | -6.9% (inactive) | 
CC(C)CNc1ncnc2c1nnn2C | -10.3% (inactive) | 

SMILES | activity change, negative = inhibition | Potency
COCCNC(=S)N1CCC(NC(=O)C23CC4CC(CC(C4)C2)C3)CC1 | -8.68% (inactive) | 
Cc1ccccc1NC(=O)Nc1ccccc1N1CCCCC1 | -6.52% (inactive) | 
CCC1CCCCN1C(=O)Cn1c(=O)n(CCCCCC(=O)NCc2ccccc2)c(=O)c2sccc21 (configuration not stated) | 4.84% (inactive) | 
O=C(NCCNc1ccccc1[N+](=O)[O-])c1ccccc1F | 8.95% [at 0.457 µM] (inactive) | 
Cc1ccc(C)c(N2CCN(C(=O)Cn3ncc4c(=O)oc5ccc(C)cc5c43)CC2)c1 | -26% (inactive) | 
O=C(NCc1cccc(CNC(=O)Nc2cccc(O)c2)c1)Nc1cccc(O)c1 | -18.9% (inactive) | 
CN1CCN(CC(=O)Nc2cccc([N+](=O)[O-])c2)CC1 | 6.3% (inactive) | 
COc1cc(C2C(C(=O)c3ccc(C)o3)=C(O)C(=O)N2Cc2cccnc2)ccc1O (configuration not stated) |  | 56.2 µM (active)
Cc1cc(F)ccc1NS(=O)(=O)c1ccc(-n2cccn2)cc1 | -2.31% (inactive) | 
CCn1c(SCC(=O)NC2CC2)nnc1-c1ccncc1 | -5.24% (inactive) | 
CCc1nc2ccc(C(=O)N3CCN(c4cc(Cl)ccc4C)CC3)cc2nc1CC | -3.97% (inactive) | 
CC(=O)Nc1ccc(NC(=O)c2cc3sccc3n2Cc2ccc(F)cc2)cc1 | -11.3% (inactive) | 
COc1ccc(CNC(=O)CSc2nc3ccccc3nc2Cc2ccccc2)cc1 | 3.24% (inactive) | 
COc1ccc(CCN2C(=O)c3oc4cc(C)cc(C)c4c(=O)c3C2c2ccccc2F)cc1OC (configuration not stated) | 7.46% (inactive) | 
COc1cccc(C(=O)NC(=O)Nc2ccc(-c3cc(C(F)(F)F)nn3-c3ccccc3)cc2)c1 | -9.64% (inactive) | 
O=C(Nc1ccc(F)cc1F)c1cnn(-c2ccc(F)cc2)c1-n1cccc1 | 1.35% (inactive) | 
CCOc1ccc(N2CC(C)Cn3c2nc2c3c(=O)n(Cc3c(F)cccc3Cl)c(=O)n2C)cc1 (configuration not stated) | -1.59% (inactive) | 
COC(=O)c1cccc(NC(=O)c2cccc(N3C(=O)CCC3=O)c2)c1 | 12.5% (inactive) | 
Cc1nn(CC(=O)NCCc2ccccc2)c(=O)c2c1sc1ccccc12 | -18.3% (inactive) | 
COC/C=C/C1=CC2=CC(=O)C(C)(OC(=O)CCC(=O)OC)C(=O)C2=CO1 (configuration not stated) |  | 50.1 µM (active)
CN(C(=O)c1ccc2c(c1)N(Cc1cccc(Cl)c1)C(=O)c1ccccc1S2=O)C1CCCCC1 (configuration not stated) | -10.9% (inactive) | 
COCc1ccc(CN2CCC(Oc3ccc(C(=O)NCc4ccccn4)cc3)CC2)o1 | 0.52% (inactive) | 
CCOCCCNC(=O)c1c(NC(=O)c2nc(SC)ncc2Cl)sc2c1CCCC2 | -6% (inactive) | 
CCOC(=O)c1c(NC(=O)CSc2nccc(=O)[nH]2)sc(C)c1C | -9.27% (inactive) | 
CCOc1ccccc1/C=c1\sc2nc(-c3ccco3)nn2c1=O |  | 50.1 µM (active)
COc1ccc(N2CCC(CNC(=S)Nc3c(C)cccc3C)C2)cc1 (configuration not stated) |  | 39.8 µM (active)

SMILES | activity change, negative = inhibition | Potency
Cc1cc2nn(-c3ccc(Cl)cc3)nc2cc1NC(=O)C(C)C | 0.62% (inactive) | 
O=C(C1CCC1)N1CCN(c2ccccc2)CC1 | -6.73% (inactive) | 
NC(=O)CSc1c[nH]c2ccccc12 | 7.21% (inactive) | 
O=C(CN1CCCCCC1)Nc1ccc(Br)cc1Br | 18.9% (inactive) | 
CCCCN1C(=O)/C(=C2/Sc3ccc(Cl)cc3N2CC)SC1=S | 8.39% [at 57.1 µM] (inactive) | 
CCOc1ccc(-c2cc3nc(C4CCN(C(=O)OC(C)(C)C)CC4)c(C(=O)Nc4cccc(CC)c4)cn3n2)cc1 | 0.892% (inactive) | 
Cc1ccccc1Nc1nnc(SCC(=O)c2cc3ccccc3o2)s1 | -11.7% (inactive) | 
COc1cccc(CNC(=O)CCc2nc(-c3ccc(C)cc3)no2)c1 | -3.1% (inactive) | 
COc1cccc(-n2cc(C(=O)NCc3cccc(Cl)c3)c3ccccc3c2=O)c1 | -37.4% (inactive) | 
COCCCNCC(=O)Nc1sc(C)c(C)c1C(=O)OC |  | 50.1 µM (active)
Nc1ccc(C(=O)Nc2ccccc2N)cc1 | 1.79% (inactive) | 
COc1ccc(OC)c2[nH]c(=O)c(CCNC(=O)C(C)(C)C)cc12 | 3.16% (inactive) | 
Cc1cc(O)c(C(c2ccccc2)N2CCN(c3ccccc3F)CC2)c(=O)n1Cc1ccco1 (configuration not stated) | -38.4% (inactive) | 
CC(C)(C)n1c(=O)[nH]c2c(c1=O)CCC2 | -16% (inactive) | 
COc1ccc(CCNC(=O)c2cnc3sc(N4CCCCCC4)nn3c2=O)cc1OC | -16.6% (inactive) | 
Cc1cccc2nc(-c3ccc(Cl)s3)c(Nc3ccc4c(c3)OCCO4)n12 |  | 12.6 µM (active)
Cc1cc(C)c2sc(NC(=O)c3ccc(S(=O)(=O)N4CCCC4)cc3)nc2c1 | 0.487% (inactive) | 
O=C1CC(c2ccccc2)=NN1c1ccc([N+](=O)[O-])cc1 |  | 25.1 µM (active)
COC(=O)c1ccc(-c2c(-c3ccccc3)ncc3cc(OC)c(OC)cc23)cc1 |  | 56.2 µM (active)
N#Cc1c2c(c(-c3ccccc3)[nH]c1=O)CCCC2 | -9.41% (inactive) | 
CCCc1nc2ccccc2c(=O)n1/N=C/c1ccc(O)c(O)c1 |  | 56.2 µM (active)
Fc1ccc(CN2CCc3nc(Nc4ccccc4)ncc3C2)cc1F | -24.7% (inactive) | 
CN(C(=O)CSc1nc2ccc(NC(=O)COc3ccccc3)cc2s1)c1ccccc1 | -37.2% (inactive) | 
CCC(C)NC(=O)CSC1=Nc2ccccc2C2=NC(CCC(=O)NCc3ccco3)C(=O)N12 (configuration not stated) | -4.77% (inactive) | 
COc1ccc(Cl)cc1NC(=O)c1sc2nc3c(cc2c1N)CN(C)CC3 | -14.9% (inactive) | 
O=c1[nH]c2ccccc2n2c(-c3ccccc3)nnc12 |  | 20 µM (active)

SMILES | activity change, negative = inhibition | Potency
CC1CCCCC1NC(=O)CSc1nnc(-c2ccncc2)n1CCCN(C)C (configuration not stated) |  | 44.7 µM (active)
CCOC(=O)c1ccc(NC(=O)CCn2cnnn2)cc1 | -21.4% (inactive) | 
Cc1ccc(-c2c[n+](CC(=O)Nc3ccccc3)c3n2CCC3)cc1 | -4.1% (inactive) | 
Cc1ccn2c(=O)nc(SCC(=O)NCc3ccc4c(c3)OCO4)nc2c1 |  | 56.2 µM (active)
COc1ccc(-c2cc(C(=O)NCc3cc(OC)c(OC)c(OC)c3)[nH]n2)cc1 | -15.3% (inactive) | 
CCn1c(=O)cc(OCC(=O)Nc2cc(Cl)c(OC)cc2OC)c2ccccc21 | -13.1% (inactive) | 
Cc1ccc2nc(N3CCN(c4cccc(Cl)c4)CC3)c3nnnn3c2c1 | -7.42% (inactive) | 
COc1ccc(-c2csc(Nc3ccc(O)cc3)n2)cc1 |  | 35.5 µM (active)
COc1ccccc1Cc1nc2ccccc2nc1SCC(=O)N1CCCc2ccccc21 | -3.57% (inactive) | 
Cc1cc(C)c2c(-c3ccc(F)cc3)c(C#N)c(=O)n(C)c2n1 | -1.61% (inactive) | 
COc1ccc(C2=CC(c3ccccc3Cl)n3nc(-c4ccc(Cl)cc4)nc3N2)cc1 (configuration not stated) | -5.56% (inactive) | 
CSc1nn(Cc2cccc(C)c2)c(N)c1S(=O)(=O)c1ccccc1 | 22.9% (inactive) | 
COc1ccc(NC(=O)c2sc3nc[nH]c(=O)c3c2C)cc1 | -19.2% (inactive) | 
Cc1ccn2c(=O)nc(SCC(=O)NCc3ccc(F)cc3)nc2c1 | 7.72% (inactive) | 
Brc1ccc(-c2csc(N/N=C/c3ccc4c(c3)OCO4)n2)cc1 | -0.146% (inactive) | 
COc1ccc(Cc2nc3ccc(C(=O)NCc4ccc(OC)cc4OC)cc3o2)cc1 | -18.2% (inactive) | 
CCN(CC)c1ccc(/C=N/NC(=O)c2cnccn2)c(O)c1 | -7.91% (inactive) | 
N#Cc1ccsc1NC(=O)CN1CCN(S(=O)(=O)c2cc(Cl)ccc2Cl)CC1 | -11.6% (inactive) | 
CC(=O)N1CCCc2cc(S(=O)(=O)N3CCC(C(=O)NCc4ccc(C)cc4)CC3)ccc21 | 2.46% (inactive) | 
CCOC(=O)c1ccc(NC(=O)Cc2cccs2)cc1 | 4.75% (inactive) | 
O=C(NCCCn1ccnc1)c1cc(-c2ccccc2)on1 |  | inactive
Cc1ccc(C(=O)CC2(O)C(=O)N(CCc3ccccc3)c3ccc(Br)cc32)cc1 (configuration not stated) | -13.9% (inactive) | 
Cc1ccc(C)c(Nc2nnc(-c3ccc(C)c(S(=O)(=O)N4CCCCC4)c3)c3ccccc23)c1 | -2.85% (inactive) | 
Cc1csc2nc(COC(=O)c3ccc(NC(=O)COc4ccccc4F)cc3)cc(=O)n12 | 2.08% (inactive) | 
